Here are results for 93 compounds from PubChem BioAssay AID1259422 (The Scripps Research Institute Molecular Screening Center, 2018).

As a reminder, the inhibition is the relative decrease from the control value, in per cent.

Where “and” joins values, the source holds several entries; their conditions need not be identical. Identical values can stand only once. Screen size: about 640,000 compounds; about 9,300 (1.5%) were called active. The list comes from a sample in which actives are over-represented; it also holds similar structures and randomly drawn compounds. Unmarked numbers belong to inactive results. No stated cut-off is given here; in the data, active means inhibition above about 32%; inactive means the rest.

The nature of this assay: TEAD-YAP interaction inhibition, primary screen, TEAD-YAP interaction inhibitor project, luminescence, HEK-TIYL cells (AID 1259422).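 Further: 0% = median of test compound wells and 100% = reference inhibitor wells.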 The note with it: TEAD-Gal4/YAP UAS-luciferase luminescence, at 9.12 µM, stronger effect = higher value.
Regarding `Cc1ccc2c(c1)C(=O)c1cc3ccccc3nc1-2`, the inhibition is -59.4%. Take `O=C(Nc1ccc2[nH]ncc2c1)c1cccnc1OC1CCCN(Cc2ccccc2)C1` (stereo not drawn): the inhibition was -3.88%.

`Cn1ncc2c(Nc3cccc4ccccc34)ncnc21`: the inhibition was -0.77%. Next, `CC(=O)N1CCc2c(sc(NC(=O)CCS(=O)(=O)c3ccccc3)c2C#N)C1`: 3.65%; `CCNC(=O)C1CCN(c2nc(C)cc(C)n2)CC1`: -5.09%. The value for `O=C(/C=C/c1ccc(F)cc1)NCCCCNC(=O)/C=C/c1ccc(F)cc1` was -6.73%; that for `c1ccc(-n2cnc3c(NCCN4CCOCC4)nc(Nc4ccc(-n5ccnc5)cc4)nc32)cc1` was 61.3% (active). Next, `Cc1cc2c(N(C)C3CCCCC3)ncnc2s1`: -14.3%; `COC(=O)C(NNc1ccccc1C)(NC(=O)c1ccc(Cl)cc1)C(F)(F)F` (stereo not drawn): -4.69%.

As to `CCOC(=O)c1c(NC(=O)c2cc([N+](=O)[O-])ccc2Cl)sc(-c2ccccc2)c1C`, the inhibition is 8.37%. The value for `CCN(CC)c1ccc2cc(-c3nnc(Nc4ccccc4F)s3)c(=O)oc2c1` was 2.05%; that for `c1ccc(CN2CCC(Nc3nc(Nc4ccc(N5CCOCC5)cc4)c4ncn(C5CCCCC5)c4n3)CC2)cc1` was 7.35%; that for `Cc1cccc(N2CCN(C(=O)c3cccc(C#N)c3)CC2C)c1` (stereo not drawn) was 41.6% (active).

For the compound `CC(=O)Nc1cc(-c2nc3cc(C(C)C)ccc3o2)ccc1Cl`, the inhibition is -35.8%.

Turning to `c1ccc(N2CCN(c3nc(NCc4nc5ccccc5[nH]4)c4ncn(-c5ccsc5)c4n3)CC2)nc1`, the inhibition was 68% (active).

Consider `O=C(NCCc1ccc(Cl)cc1)c1ccc2c(=O)n(CCc3ccccc3)c(=S)[nH]c2c1`, for which the inhibition was 6.42%. Consider `CC1=C(C(=O)OCc2ccccc2)C(c2ccc3c(c2)OCO3)C2=C(CC(c3cccs3)CC2=O)N1` (stereo not drawn), for which the inhibition is -4.32%.

As to `O=C(/C=C/c1ccc2c(c1)OCCO2)c1ccc(O)cc1`, the inhibition is 63.9% (active). Take `Nc1nc(NCc2cccnc2)nc2c1ncn2-c1ccsc1`: the inhibition was -5.56%. The value for `CCOC(=O)c1c(NC(=O)c2cccc(C)c2)sc2c1CCC2` was 1.21%. In the case of `COc1ccc(S(=O)(=O)NCCCNS(=O)(=O)c2ccc(OC)cc2)cc1`, the inhibition was 5.92%.

Take `CCC(C)NC(=O)Nc1cccc(Cl)c1C` (stereo not drawn): the inhibition was -4.8%. Next, `Cc1ccc(Nc2c(Cc3ccccc3)c(C)c(C#N)c3nc4ccccc4n23)cc1`: -19.3%. Take `COc1ccccc1N1CCN(S(=O)(=O)c2ccc(F)c(C(=O)Nc3ccc(C(C)C)cc3)c2)CC1`: the inhibition was -4.13%. The value for `O=C(NC(Cc1c[nH]c2ccccc12)c1nnc2n1CCC2)c1ccccc1Cl` (stereo not drawn) was 4.18%; that for `Cn1ncc2c(NCc3cccnc3)ncnc21` was 3.93%; that for `O=C(Nc1cc(F)cc(F)c1)c1cccs1` was -5.52%. The value for `COc1cc(Nc2nc(-c3ccc(OC)c(OC)c3)nc3ccccc23)cc(OC)c1` was 43% (active); that for `Cc1ccc(N2C(=O)c3cccc4c(Br)c([N+](=O)[O-])cc(c34)C2=O)c(C)c1` was 6.15%; that for `O=[N+]([O-])c1ccc(Cl)c(S(=O)(=O)n2nnc3ccccc32)c1` was -1.22%.

`C=CCn1c(=O)c(C(=O)Nc2cccc(Cl)c2)c(O)c2ccccc21`: the inhibition was 3.7%. The value for `O=C(CN1C(=O)c2ccccc2C1=O)Nc1ccc(O)cc1` was -11.7%; that for `CN(CC(=O)N1CCOCC1)c1ncnc2scc(-c3ccc(F)cc3)c12` was 2.08%; that for `COc1ccc(CCNc2nc(Nc3ccc(-n4ccnc4)cc3)nc3c2ncn3-c2ccsc2)cc1` was 65.1% (active). The value for `FC(F)(F)c1cccc(N2N=C(/C=C/c3ccccc3)CC2c2ccccc2)c1` (stereo not drawn) was -3.08%; that for `COc1cccc(/C=N/NC(=O)CC23CC4CC(CC(C4)C2)C3)c1O` was 69.8% (active); that for `Nc1nc(Cn2c(-c3nonc3N)nc3ccccc32)nc(N2CCCCC2)n1` was 5.35%. Next, `CCCCOc1ccccc1C1C(C(=O)OCCOCC)=C(C)NC2=C1C(=O)CC(C)(C)C2` (stereo not drawn): -1.41%; `Cc1cc(-n2c(C)cc(C(=O)COC(=O)c3cc(=O)[nH]c4ccccc34)c2C)no1`: -18.6%; `CS(=O)(=O)c1ccc(NCc2ccco2)cc1`: -0.14%.

`CCN(CC)C(=O)c1sc(NC(=O)c2c(-c3ccccc3)noc2C)c(C(=O)OC(C)C)c1C`: the inhibition is 2.03%.

For `CN1CCN(S(=O)(=O)c2ccc(Sc3ccc(Br)cc3)c(C(=O)O)c2)CC1`, the inhibition is -2.07%. Next, `Cc1ccc(N=C2NC(=O)C(Cc3ccccc3Cl)S2)cc1` (stereo not drawn): 33.1% (active). As to `CCN(Cc1ccccc1)S(=O)(=O)c1cc(C(=O)Nc2cccc(C)c2)ccc1F`, the inhibition is 51.1% (active). On to `CC(=O)NC1=NN(C(C)=O)C(C)(c2ccc(Cl)s2)S1` (stereo not drawn), for which the inhibition is 63.5% (active). Next, `CC(=O)Nc1ccc(Nc2cc(Nc3ccccn3)nc(N)n2)cc1`: -12.6%; `CCOc1cc(/C=C(\C#N)c2nc3ncc(Br)cc3[nH]2)ccc1O`: -0.3%. Next, `O=C(CN(c1ccc(Cl)cc1Cl)S(=O)(=O)c1ccccc1)Nc1ccc(Cl)c(Cl)c1`: -0.39%. Take `NC(=O)c1sc2nc(C34CC5CC(CC(C5)C3)C4)ccc2c1N`: the inhibition was -1.93%. Next, `OCCN1CCN(C(c2ccc(F)cc2)c2ccc3cccnc3c2O)CC1` (stereo not drawn): 87.9% (active); `CCOC(=O)C1=C(C)N=c2s/c(=C/c3cc(Br)c(N4CCOCC4)o3)c(=O)n2C1c1ccc(OC)cc1` (stereo not drawn): 4.11%; `Cc1c(C(=O)NCC2CCCO2)sc2ncn(Cc3ccccc3F)c(=O)c12` (stereo not drawn): 2.38%. As to `CCOc1ccc(C2Oc3c(Br)cc(Br)cc3C=C2[N+](=O)[O-])cc1OC` (stereo not drawn), the inhibition was 86% (active). Next, `CCC/C=N/NC(=O)c1ccc(C)cc1C`: -15.2%; `COc1ccc(CCn2c(SCC(=O)Nc3ccc(C)c(C)c3)nc3ccccc3c2=O)cc1OC`: 8.03%; `Cc1cccc(C2c3[nH]c4ccccc4c3CCN2C(=O)Cn2nc(C)nc2C)n1` (stereo not drawn): -0.52%. Next, `O=C(Nc1sc2c(c1C(=O)O)CCCC2)c1cc2ccccc2o1`: 50.1% (active); `COc1ccccc1N/C=C/C(=O)c1ccc(OC)c(OC)c1`: -24% and -18.3%.

For the compound `Oc1cccc(/C=N/Nc2ccc(Cl)nn2)c1O`, the inhibition was 79.2% (active).

Take `COc1cccc(/C=C/C(=O)c2cc3ccccc3oc2=O)c1`: the inhibition was -6.12%. As for `Cc1cc(C)c2c(NCc3ccccc3F)n[nH]c2n1`, the inhibition was -16.5%. On to `N#CC1(NS(=O)(=O)c2cc([N+](=O)[O-])ccc2Cl)CCCCC1`, for which the inhibition was -2.76%. As to `COc1cc(C(=O)Nc2ccc(Nc3nc(C)cc(N4CCCC4)n3)cc2)cc(OC)c1OC`, the inhibition was 35.6% (active). Next, `O=C(/C=C/c1ccc(F)cc1)Nc1ccccc1F`: 79.4% (active). Next, `COc1ccccc1N1CCN(/N=C(\C)c2cccs2)CC1`: -19.5%. Next, `CN1C(N)=NC(=O)/C1=C\c1ccc2c(c1)OCO2`: -15%; `COc1cccc(-c2cnc3ccc(NCc4ccco4)nn23)c1`: 8.66%; `OC1CCN(c2ccnc3c(-c4cccc(C(F)(F)F)c4)cnn23)CC1`: 10%.

As for `O=C(c1cc(COc2ccc(F)cc2Cl)on1)N1C[C@@H]2CCC[C@H]1C2`, the inhibition was -37.5%. Next, `CN(CCC(=O)Nc1cccc(F)c1)Cc1ccccc1`: 2.01%. The value for `COc1cccc(CCC(=O)N2CCC(CCC(=O)N(C)Cc3ccccc3)CC2)c1` was 4.53%. Next, `CCCCOc1ccc(NS(=O)(=O)c2cc(F)ccc2OC)cc1`: 1.6%; `CCCN1CCc2nc(NC(=O)COc3ccc(Cl)cc3Cl)sc2C1`: 45% (active); `COc1ccc(-n2nnnc2SCc2nc(N)nc(N3CCOCC3)n2)cc1`: -11.4%. Consider `CC(C)(O)C#CC(O)c1cccc([N+](=O)[O-])c1` (stereo not drawn), for which the inhibition was -0.86%. In the case of `O=C(Nc1cccc(NC(=O)c2ccc(-c3ccccc3[N+](=O)[O-])o2)c1)c1ccco1`, the inhibition is -5.61%. Next, `CCc1cc(=O)[nH]c(NC2CCN(S(=O)(=O)c3ccccc3)CC2)n1`: 4.67%; `Cc1cccc(NC(=O)Cn2c(-c3cccs3)noc2=O)c1`: 33.3% (active); `CN(C)c1nc(N)nc(CSc2nnnn2-c2cccc3ccccc23)n1`: 35.1% (active). The value for `c1cc(-c2nc3c(c(N4CCCCC4)n2)CNCC3)ccn1` was -3.63%; that for `CCOc1ccc(Br)cc1S(=O)(=O)Nc1ccccc1C(=O)O` was 3.25%; that for `Cn1c(-c2ccco2)nc2cc3ccccc3cc21` was 90.5% (active). For the compound `CS(=O)(=O)c1ccc(C(=O)OCC(=O)c2ccc3c(c2)OCCO3)cc1[N+](=O)[O-]`, the inhibition was 2.27%.

For `CCOc1ccc(-c2n[nH]c3c2C(c2ccccc2OC)NC3=O)cc1` (stereo not drawn), the inhibition is 18.1%. The value for `COc1cccc(-c2nc3ccccc3c(=O)n2NC(=O)c2ccccc2C)c1` was 2.18%. The value for `O=C1CCCN1CCCNc1cc(N2CCN(c3ccccn3)CC2)ncn1` was 6.77%; that for `CN(C)CCNc1ccnc2c(-c3ccc(F)c(Cl)c3)cnn12` was -31.8%.

Consider `CCn1cc(C(=O)Nc2ccc(N3CCOCC3)cc2)c(=O)c2ccc(C)nc21`, for which the inhibition was -7.7%. Next, `CCOC(=O)c1cnc2c(Cl)c(Cl)ccc2c1NCCOC(=O)c1cccnc1`: 0.48%; `CCn1c(COc2ccccc2OC)nnc1SCC(=O)NC`: 4.57%; `CCc1ccc2oc(-c3ccc(NC(=O)c4ccccc4[N+](=O)[O-])cc3)nc2c1`: -50.9%. For the compound `CC(C)(C)NCC(O)COc1c(Br)ccc2c1sc1nc3n(c(=O)c12)CCCCC3` (stereo not drawn), the inhibition is -32.7%. For `CCN1C(=O)/C(=C/c2ccc(OCC(=O)O)cc2)SC1=S`, the inhibition was -16.2%.
